Source: PubChem (The Scripps Research Institute Molecular Screening Center)
Only some compounds are listed: those with a hit (about 2.4% of all), similar ones and a draw of the others.
CHRM1 agonist: agonists of human M1 muscarinic receptor; activation, % at 3 µM; 360,000 compounds, 0.33% hits; P11229; AID 588814; CHO-K1 hM1, Fluo-8 calcium fluorescence, agonist mode; 0% DMSO, 100% acetylcholine EC100;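 active = activation above the run's mean compound activation plus 3 SD, cut at about 16% in these data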;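 note: peak over basal fluorescence ratio within a 140 s kinetic read after compound addition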
Target sequence (P11229 whole entry, looked up): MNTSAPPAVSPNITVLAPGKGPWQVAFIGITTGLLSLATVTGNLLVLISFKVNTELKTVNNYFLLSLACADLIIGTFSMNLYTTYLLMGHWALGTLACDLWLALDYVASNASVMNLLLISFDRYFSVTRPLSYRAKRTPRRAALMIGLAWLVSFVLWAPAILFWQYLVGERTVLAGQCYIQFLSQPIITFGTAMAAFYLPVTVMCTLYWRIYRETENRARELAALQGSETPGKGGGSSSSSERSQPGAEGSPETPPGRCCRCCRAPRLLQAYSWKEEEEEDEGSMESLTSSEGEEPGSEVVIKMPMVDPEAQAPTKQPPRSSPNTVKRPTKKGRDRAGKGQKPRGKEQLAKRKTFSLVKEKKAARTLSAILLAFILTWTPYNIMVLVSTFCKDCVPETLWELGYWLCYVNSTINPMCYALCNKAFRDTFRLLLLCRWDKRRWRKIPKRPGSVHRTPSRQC
CHO-K1 Ca ag: M1 agonist counterscreen hit in parental CHO-K1 cells; Fluo-8 calcium fluorescence; scaled to maximal ATP response, vehicle zero; activation, % at 3 µM; 360,000 compounds, 0.48% hits; AID 602248; in the data active = activation above about 15%;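 note: untransfected CHO-K1 host cells lacking M1 receptor as counterscreen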
CHO-K1 Ca antag: M1 antagonist counterscreen hit in parental CHO-K1 cells. 360,000 compounds, 0.6% hits. inhibition, % at 3 µM. ATP-induced calcium, Fluo-8 fluorescence;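 active = inhibition above a per-plate cutoff, the plate's mean sample inhibition plus 3 SD, cut at about 24% in these data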;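 note: 0% = DMSO plus EC80 ATP and 100% = DMSO alone without ATP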
CHO-K1 Ca PAM: M1 PAM counterscreen hit in parental CHO-K1 cells. ATP EC20, Fluo-8 calcium fluorescence; 0% at ATP EC20, 100% at ATP max. AID 602247. 360,000 compounds, 0.02% hits. activation, % at 3 µM;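 active = activation above the run cutoff, the mean activation of all test compounds plus 3 SD, cut at about 40% in these data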;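 note: peak over basal fluorescence ratio in a 140 s read after ATP addition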
M1 antag: antagonists of human M1 muscarinic receptor. CHO-K1 hM1, Fluo-8 calcium fluorescence, ACh EC80 antagonist. P11229. 360,000 compounds, 1.3% hits. inhibition, % at 3 µM;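 active = percent inhibition above its own plate's cutoff, namely the mean of that plate's compound wells plus 3 SD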;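 note: peak over basal fluorescence ratio during 140 s after agonist addition; 0% = ACh EC80 plus DMSO and 100% = DMSO alone without agonist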
M1 PAM: positive allosteric modulators of human M1 muscarinic receptor | activation, % at 3 µM | CHO-K1 hM1, Fluo-8 calcium fluorescence, ACh EC20; 0% = ACh EC20, 100% = maximal ACh | 360,000 compounds, 0.088% hits | P11229 | AID 588819; in the data active = activation above about 19%, passing the limit was not always enough
The depositor's hits bear a star; . = no result given.

SMILES	CHRM1 agonist	CHO-K1 Ca ag	CHO-K1 Ca antag	CHO-K1 Ca PAM	M1 antag	M1 PAM
CS(=O)CSc1nc2c(cc1C#N)CCCC2 (centres undefined)	-12	0	-4	-1	95*	-36
CC1CC(C)CN(CC(=O)N2CCCc3c2c(=O)oc2ccc(OCc4ccccc4)cc32)C1 (centres undefined)	-6	0	-8	21	1	-9
Cc1cccc(C(=O)NNC(=S)NC(=O)c2ccccc2)c1	97*	100*	35*	-32	38	-28
COc1cccc(COc2cc3ccccc3nc2C)c1	-1	6	22	12	34*	-7
NS(=O)(=O)c1cccc(NC(=O)CN2CCN(Cc3ccc4c(c3)OCO4)CC2)c1	-5	0	14	-9	4	1
C=CCC1(CC=C)CCCN1C(=O)c1cc(COc2cccc(OC)c2)on1	-3	2	2	-22	18	-9
COc1ccc(OC)c(/C=N/N=C2\SCC(=O)N2Cc2ccco2)c1	-5	2	-14	19	4	-3
Cc1ccc(C(=O)N2CCN(C34CC5CC(CC(C5)C3)C4)CC2)o1	-6	1	-16	16	14	-11
CN1C[C@H]2CON(C)[C@H]2C[C@H]1c1cccc(N2CCOCC2)c1	-3	0	-14	6	-15	6
COC(=O)c1cc(S(=O)(=O)NC2CCC(C)CC2)cn1C (centres undefined)	0	3	-12	11	-4	1
OC(COc1ccccc1)CN1CCN(C(c2ccccc2)c2ccccc2)CC1 (centres undefined)	-9	-1	2	4	23	-24
Cc1cccnc1NC(=O)c1nn(C)c2c1CS(=O)(=O)c1ccccc1-2	1	1	-5	15	-1	6
CC(=O)c1ccc(N2CCN(C(=O)/C=C/c3ccc(S(=O)(=O)NCc4ccco4)cc3)CC2)cc1	-3	10	5	-3	39*	-16
CSc1nc(C)c(C(=O)C[n+]2ccccc2C)cc1C#N	-6	0	-14	11	40*	-19
O=c1c2ccccc2nnn1Cc1ccc2ccccc2c1	-2	0	-13	-5	-10	11
CC(=O)c1c(C)[nH]c(C(=O)Nc2ccc(Cl)cc2)c1C	6	16*	-1	4	3	-6
c1ccc(-c2csc(-n3cnnn3)n2)cc1	-6	0	30*	-7	16	-11
O=C(c1coc2ccccc2c1=O)N1CCN(c2cccc(C(F)(F)F)c2)CC1	-11	1	-17	3	54*	-34
O=C1NN=C2CCCCCCC12 (centres undefined)	-7	0	-1	9	98*	-29
CCOc1ccc(NC(=O)CN(C)C(=O)c2ccc(-c3ccc(C(C)=O)cc3)o2)cc1OCC	-5	0	12	-18	20	-9
OCCCCNCc1ccc(OCc2ccccc2)cc1	-8	1	-7	5	13	-22
COc1ccc(CN2C(=O)c3ccccc3C2c2nnnn2C(C)C)cc1 (centres undefined)	.	1	-11	5	.	.
CCOC(=O)CN1C(=O)C(=O)N(Cc2ccccc2F)C1=O	-3	0	-6	-17	-15	5
COc1ccc(-c2cc(C(=O)Nc3cc(Br)ccc3O)no2)cc1	-3	0	-2	0	-9	13
N#Cc1nc(-c2ccccc2Cl)oc1NCC1CCCO1 (centres undefined)	3	0	25*	-11	-5	15
SMILES	CHRM1 agonist	CHO-K1 Ca ag	CHO-K1 Ca antag	CHO-K1 Ca PAM	M1 antag	M1 PAM
O=C(Cc1ccc(NS(=O)(=O)c2cccc(C(F)(F)F)c2)cc1)NCCN1CCOCC1	-5	1	-4	7	-2	6
c1ccc(CN2CCCC3(CCCN(Cc4nc(COc5ccccc5)no4)C3)C2)cc1 (centres undefined)	-10	0	-12	25	60*	-28
CC(C)N=C1SC(CC(=O)Nc2ccccc2)C(=O)N1C(C)C (centres undefined)	-1	5	12	-8	26*	-16
O=C(CCc1ccccc1)N1CCCC(Nc2ccc(F)cc2)C1 (centres undefined)	-5	0	-1	-6	1	-2
CCN(CC(=O)Nc1c(F)cccc1F)C(=O)CCNC(=O)c1ccco1	-3	2	0	0	-1	5
COc1cccc(C2CC(c3cccs3)=NN2C(=O)CSC2=NN3CCCC(=O)N=C3S2)c1OC (centres undefined)	-6	1	24*	-2	6	-2
O=C(CCN1C(=O)c2ccccc2C1=O)N(CCO)Cc1ccccc1	-1	0	3	7	101*	-27
O=C(CNC(=O)c1ccc(Br)o1)NC12CC3CC(CC(C3)C1)C2	4	1	-6	-1	6	15
O=C(NCc1ccccc1)C1c2ccccc2OCC(=O)N1CCc1c[nH]c2ccccc12 (centres undefined)	.	1	-14	12	.	.
COc1ccc(N2CCN(C(CNC(C)=O)c3ccc4c(c3)OCO4)CC2)cc1 (centres undefined)	1	0	-4	-14	-5	15
CC(=O)Cc1c(C(=O)O)c(C)nn1-c1ccccc1	-6	-1	26*	-15	3	0
C[C@@H](CN1C2=NC[C@H](Cc3ccc(O)cc3)N2C[C@H]1Cc1ccc(O)cc1)NC(=O)CCC1CCCCC1	-12	0	-6	-3	19	-18
CC1=C(C(=O)N(C(C)C)C(C)C)CC(CC(=O)NCc2ccco2)C(=O)N1Cc1ccccc1 (centres undefined)	-8	1	22	-7	3	0
COc1cc2ccccc2cc1C(=O)Nc1ccc(Cc2ccncc2)cc1	-1	6	10	7	30*	-16
Cn1c(=O)c2[nH]c(Cc3cccc(O)c3)nc2n(C)c1=O	-4	0	-11	12	-16	5
NC(=O)c1ccc[n+]([C@H]2O[C@@H](COP(=O)([O-])OP(=O)(O)OC[C@H]3O[C@@H](n4cnc5c(N)ncnc54)[C@H](O)[C@@H]3O)[C@H](O)[C@@H]2O)c1	27*	27*	10	6	-9	-4
COC(=O)CCCCCN1C(=O)/C(=C\c2ccncc2)SC1=S	4	9	-7	0	0	-3
Cc1ccccc1-c1cnc(C(O)c2ccc(F)c(F)c2)[nH]1 (centres undefined)	-2	0	12	9	-16	8
Cc1ccc(OCC(=O)Nc2ccc(N3CCN(C(=O)c4ccco4)CC3)cc2)cc1C	2	15*	10	-10	20	-11
COc1cccc(OCc2cc(C(=O)N3CCC(c4ccncc4)CC3)no2)c1	0	12	19	-11	23	-10
